In paper PMC8159961, “Exploring protein hotspots by optimized fragment pharmacophores” (Nature Communications, 2021):
Values without a mark were called inactive. The rule behind the calls is not given here.

The compounds below were run against 5-HT1A receptor (human, UniProt P08908) (assay: primary screen, binary call; higher = more effect of the substance). Settings: 10 µM.
Design: hit call from the mean of at least two separate experiments
Protocol: GPCR radioligand binding assays were performed in HEK293 cells with stable expression of human 5-HT1A, 5-HT6, and 5-HT7b receptors (prepared with the use of Lipofectamine 2000). Non-specific binding was defined with 10 µM of 5-HT in 5-HT1AR and 5-HT7R binding experiments, whereas 10 µM of mianserin was used in 5-HT6R assays, respectively. Each compound was tested at 10 µM concentration. Results were expressed as means of at least two separate experiments.

5-HT1A receptor, sequence (P08908 whole entry, looked up): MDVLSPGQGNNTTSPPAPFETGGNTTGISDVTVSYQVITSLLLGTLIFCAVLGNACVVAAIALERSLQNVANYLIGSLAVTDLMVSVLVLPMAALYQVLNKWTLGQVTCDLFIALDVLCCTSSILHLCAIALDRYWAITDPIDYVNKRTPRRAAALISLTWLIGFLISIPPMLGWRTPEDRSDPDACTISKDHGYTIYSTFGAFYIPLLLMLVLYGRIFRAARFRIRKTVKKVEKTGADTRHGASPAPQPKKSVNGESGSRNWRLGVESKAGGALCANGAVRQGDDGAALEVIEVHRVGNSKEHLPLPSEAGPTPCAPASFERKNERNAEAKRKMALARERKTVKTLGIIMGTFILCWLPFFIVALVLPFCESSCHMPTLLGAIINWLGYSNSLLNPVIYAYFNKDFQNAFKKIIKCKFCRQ

| SMILES | 5-HT1 |
| --- | --- |
| c1ccc2c(N3CCNCC3)ccnc2c1 | 1 (active) |
| O=c1ccc2c([nH]1)CCCC2 | 0 |
| NC1CCc2ccccc21 (centres unmarked) | 0 |
| O=C1NC(=O)C2(CCc3ccccc32)N1 (centres unmarked) | 0 |
| N#CC1CCS(=O)(=O)C1 (centres unmarked) | 0 |
| O=C(CN1CCCC1)c1ccccc1Cl | 1 (active) |
| O=C(NC1CC1)c1ccccc1O | 0 |
| O=C(Nc1ccccc1)C1CC1 | 0 |
| O=c1[nH]ncc2c1oc1ccccc12 | 0 |
| c1ccc2sc(N3CCNCC3)nc2c1 | 1 (active) |
| COc1ccccc1C1CCNCC1 | 1 (active) |
